TRb-SRC2 inh: TRbeta-SRC2 interaction inhibition; Potency, µM (titrated, usually from 106 µM), without a hit: top-dose activity change, negative = inhibition, usual class: inhibitors; TRbeta-SRC2 peptide binding, fluorescence polarization; receptor liganded with 1 µM T3; actives 0.065% (n = 280,000); P10828;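 note: plate controls were bound peptide for no effect and peptide without receptor for full effect; nearly all actives have a fitted effect of over 50% in size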
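Fluorescence polarization of 20 nM Texas Red SRC2 peptide with 0.6 uM human TRb ligand-binding domain, in Tris buffer with 1uM T3 and 5% DMSO. Incubated 5 hr ambient; normalized to unbound and bound controls.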
WRN helicase inh: blocks human WRN helicase; actives 0.46% (n = 360,000); Potency, µM (doses to about 114 µM), without a hit: at the highest dose activity change, negative = inhibition, actives largely listed as inhibitors; WRN helicase unwinding, fluorescent forked duplex, kinetic; AID 651768; note: nearly all actives have a fitted effect of over 55% in size
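Primary qHTS, 1536-well format. 20 nM WRN + compound, 15 min RT; start with 100 nM forked fluorophore/quencher duplex, 2 mM ATP (final); kinetic read ex 525/em 598 nm.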
BLM helicase inh: inhibitors of human Bloom syndrome helicase BLM | P54132 | recombinant BLM DNA unwinding, fluorescence dequenching | Potency, µM (highest dose often 56.1 µM), for inactives: at the highest dose activity change, negative = inhibition, hits mostly inhibitors | AID 2528 | actives 0.2% (n = 350,000);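 note: plate controls were vehicle for no effect and no enzyme for full effect; nearly all actives have a fitted effect of over 35% in size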
RECQ1 helicase: inhibitors of human RECQ1 DNA helicase; actives 0.54% (n = 240,000); AID 2549; Potency, µM (doses to about 57.3 µM), without a hit: top-dose activity, negative = inhibition, most hits filed as inhibitors; RECQ1 DNA unwinding, red fluorescence kinetic read;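 note: plate controls were vehicle for no effect and no enzyme for full effect; nearly all actives have a fitted effect of over 30% in size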
Target sequence (P46063 whole entry, looked up): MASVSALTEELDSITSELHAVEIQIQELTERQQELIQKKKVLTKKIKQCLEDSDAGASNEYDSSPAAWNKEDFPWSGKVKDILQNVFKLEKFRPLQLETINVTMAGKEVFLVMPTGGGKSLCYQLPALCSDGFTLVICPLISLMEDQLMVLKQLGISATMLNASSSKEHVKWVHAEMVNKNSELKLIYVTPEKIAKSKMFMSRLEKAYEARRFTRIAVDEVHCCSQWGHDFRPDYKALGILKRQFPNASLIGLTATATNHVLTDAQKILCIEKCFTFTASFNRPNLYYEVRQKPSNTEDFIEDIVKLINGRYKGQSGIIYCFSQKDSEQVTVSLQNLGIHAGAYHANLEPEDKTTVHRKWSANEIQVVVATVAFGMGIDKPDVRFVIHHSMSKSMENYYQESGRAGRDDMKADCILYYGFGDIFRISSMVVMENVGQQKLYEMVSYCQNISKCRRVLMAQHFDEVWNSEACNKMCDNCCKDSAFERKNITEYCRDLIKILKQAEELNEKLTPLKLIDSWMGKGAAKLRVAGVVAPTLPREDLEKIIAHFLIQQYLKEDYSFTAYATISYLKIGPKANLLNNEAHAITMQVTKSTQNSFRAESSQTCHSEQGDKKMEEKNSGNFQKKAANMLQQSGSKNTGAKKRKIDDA
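RECQ1T1 50 nM; forked duplex (20 bp + 30-nt ss tails) 200 nM, ATP 2 mM final; pH 8.0, 2 mM MgCl2, 2.5 ug/ml poly(dI-dC); 15 min compound preincubation; discontinuous kinetic read over 2 h at RT.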
TR SRC2 fluor cs: counter-screen for TRb-SRC2 inhibitors: fluorescence interference | TRb/SRC2 Texas Red total fluorescence interference | Potency, µM (series often up to 106 µM), inactives show at the highest dose fluorescence change, negative = quenching | actives 0.29% (n = 280,000) | AID 1479; active = well fitted curve in either direction with a large enough effect; inconclusive = small, poorly fitted or top-dose-only effect
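Human TRb ligand-binding domain at 0.6 uM with 20 nM Texas Red SRC2 peptide in Tris buffer containing 1 uM T3 and 5% DMSO, incubated with compound 5 h at ambient temperature. Total fluorescence (555/632 nm) calculated as parallel + 2 × perpendicular.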
APEX1 inh: inhibitors of human APE1 endonuclease | P27695 | Potency, µM (series often up to 65.8 µM), for inactives: top-dose activity change, negative = inhibition, actives largely listed as inhibitors | actives 0.35% (n = 350,000) | recombinant APE1, TAMRA/BHQ-2 abasic DNA cleavage fluorescence;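 note: plate controls were vehicle for no effect and reference inhibitor for full effect; nearly all actives have a fitted effect of over 55% in size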
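Activity was derived from the fluorescence gain between first and third kinetic reads (60 s intervals, ex 525/em 598 nm) after 50 nM THF-abasic TAMRA/BHQ-2 duplex was added to 0.75 nM APE1 preincubated 15 min with compound.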
Starred values were filed as active, the others as inactive; i = inactive; ? = inconclusive; nt = no result given; ! = not confirmed by another sample; [ ] = another dose, or the depositor's remark. The list is not random: actives were taken first. Their share in the collection is about 0.91%. Unless noted, calls come from the whole dose curve; as a rule, active = well fitted curve in the direction sought with a large enough effect; inconclusive = small, poorly fitted or top-dose-only effect, or another doubt; inactive = no such curve, though single readings can be large; an effect the other way counts as inactive or inconclusive. Unless noted, % is set by controls: 0 for no effect and ±100 for the full control effect; potency is the fitted concentration of half-maximal effect.

SMILES | TRb-SRC2 inh | WRN helicase inh | BLM helicase inh | RECQ1 helicase | TR SRC2 fluor cs | APEX1 inh
O=C(CCc1ccc(S(=O)(=O)N2CCOCC2)cc1)N/N=C/c1ccc(O)c(O)c1O | -1.9% | 79.4µM* | -28.6% | -2.0% | -15.8% | ?
CN1CCN(CC(O)COc2ccc(C34CC5CC(CC(C5)C3)C4)cc2)CC1 (stereo unspecified) | 2.7% | -3.3% | -4.2% | i | -2.6% | 3.8%
Cc1ccc(Nc2ncnc3onc(C)c23)cc1Cl | -3.0% | nt | 3.1% | nt | -2.8% | nt
NC(=O)c1ccc(NC(=O)COC(=O)c2cc3c(s2)CCC3)cc1 | nt | -22.0% | nt | nt | nt | 2.99µM*
O=C(c1cccc(Br)c1)N1CCCc2ccccc21 | nt | 0.2% | -1.0% | nt | nt | -19.6%
CCCCn1c(C)cc2c(c1=O)C1O[C@](c3ccc(OC)cc3)(Cc3cc(OC)c(OC)cc31)O2 | nt | nt | -11.5%[12.4 µM] | nt | nt | 4.33µM*
N=C(CC(O)COc1ccccc1-c1ccccc1)N1CCCCC1 (stereo unspecified) | -4.3% | nt | -8.8% | -18.6% | -1.3% | 10µM*!
CCOc1cc(/C=C2\C(=O)N(c3nc(-c4ccc(Br)cc4)cs3)N=C2c2ccccc2)ccc1O | 20.4% | -35.3% | ? | -22.7% | 28.2µM*[quencher] | 3.4%
Cc1ccsc1C=Nc1ccc(O)cc1 | 31.6µM* | 35.5µM* | ? | ? | -9.1% | ?
Cc1ccc(-c2cc3ncc4c(n3n2)-c2cc(F)ccc2OC4)cc1 | -5.5% | nt | 0.5% | nt | 25.1µM*[quencher] | nt
CCOc1ccc(-c2cn3c(n2)sc2cc(C(=O)NCCC4=CCCCC4)ccc23)cc1 | -10.7% | nt | -1.5% | nt | 2µM*[quencher] | nt
O=C(O)C1Nc2c(Cl)cc(Cl)cc2C2C=CCC12 (stereo unspecified) | nt | 10µM* | ? | nt | nt | 13.4µM*
Cn1c(Cn2nnc3ccccc32)nnc1SCC(=O)N1c2ccccc2CCc2ccccc21 | -5.7% | 20.1% | -2.9% | -2.0% | -4.3% | ?
O=C(O)c1cc(O)c2c(c1)[C@H]([C@H]1c3cc(C(=O)O)cc(O)c3C(=O)c3c(O[C@@H]4O[C@H](CO)[C@@H](O)[C@H](O)[C@H]4O)cccc31)c1cccc(O[C@@H]3O[C@H](CO)[C@@H](O)[C@H](O)[C@H]3O)c1C2=O | nt | nt | nt | nt | nt | 0.398µM*
CCC(C)/C=C/C1=CC2=C(Cl)C(=O)C3(C)OC(=O)C(C(=O)C(C)C(C)O)C3C2=CO1 (stereo unspecified) | -7.1% | -6.2%[11.6 µM] | -12.2% | -19.3% | -2.5% | 10µM*
CO/N=C\[C@@H](OC)[C@H](C)/C=C\CC(=O)OC | -3.9%[11.2 µM] | nt | -0.3%[12.4 µM] | i[11.5 µM] | -0.3%[11.2 µM] | -4.5%[12.4 µM]
CC(=O)NCCc1ccc(O)c(O)c1 | -2.8% | nt | nt | -9.9% | -3.7% | 24.6%
CCCCN(C(=O)c1cccs1)C1CCS(=O)(=O)C1 (stereo unspecified) | nt | -2.4% | nt | nt | nt | 6.2%
COc1ccc2[nH]c(=O)c(CN(Cc3nnnn3Cc3ccco3)C3CCCCC3)cc2c1 | -6.2% | ? | ? | ? | -7.8% | ?
C#CCOCCOCCOCCNc1nc(N2CCN(C(=O)CCCCCCCCCCNC(=O)[C@H](CCCCN)n3cc(C[C@@H](C)CC)nn3)CC2)nc(N2CCN(C(=O)CCCCCCCCCCNC(=O)[C@@H]([C@H](C)O)n3cc(C)nn3)CC2)n1 | nt | 50.1µM* | nt | nt | nt | ?
C/C=C/c1ccc(OCC(=O)O)c(OC)c1 | -5.6% | -3.7%[11.6 µM] | -8.3% | -8.7% | -3.7% | 0.3%
Cn1c(/N=C/c2c(O)ccc3ccccc23)nc2ccccc21 | 15.7% | 44.7µM* | 0.7% | -11.2% | 0.7% | -1.3%
Cc1occc1C(=O)NCc1cccc(CNC(=O)c2ccoc2C)c1 | 0.4% | 39.8µM* | -17.3% | -18.1% | -0.4% | ?
Cc1c(NC(=O)COC(=O)/C=C/c2cccc(Cl)c2)c(=O)n(-c2ccccc2)n1C | nt | -4.2% | nt | nt | nt | 15.4%
O=C(O)C(O)c1ccco1 (stereo unspecified) | -0.6% | 50.1µM* | ? | -11.1% | -7.2% | 1.9%
CSc1nc(N2CCN(CCO)CC2)c2sc3nc(-c4ccco4)c4c(c3c2n1)CCC4 | 0.5% | nt | 12.6µM* | -1.6% | -4.2% | 16.7%
CC(C)NC[C@H](O)c1ccc(O)c(O)c1 | -1.5% | 7.4% | -17.7% | -4.2% | 0.3% | ?
O=C(COC(=O)c1cc2c(s1)CCCC2)Nc1ccc(Cl)cn1 | 7.8% | 0.3% | -1.9% | -4.0% | 8.9% | 3.0%
Cc1cc(C)cc(N2C(=O)C=CC2=O)c1 | nt | 20µM* | nt | nt | nt | nt

Screening results deposited in PubChem by National Center for Advancing Translational Sciences (NCATS).
